# Rows were chosen to be rich in hits. Some 3.6% of all compounds tested hit in one or more screens of this group.
# Pf apPOL inh: Pf-apPOL DNA polymerase inhibition; Recombinant Pf-apPOL, molecular beacon fluorescence, 1.5 h; inhibition, % at 10 µM; actives 0.25% (n = 210,000)
# mHTT CaM bind: mHTT-calmodulin interaction abrogation. P42858. AlphaScreen His-mHTT/GST-CaM binding, luminescence. inhibition, % at 15 µM. actives 3.6% (n = 190,000);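 further: 0% = both proteins with DMSO and 100% = one protein alone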
# * hit, by the source's call; . = no result shown; ! = not active in a repeat. No stated cut-off is given here; in the data, active means inhibition above about 50%; inactive means the rest.
SMILES,Pf apPOL inh,mHTT CaM bind
Cc1csc(=NC(=O)c2ccccc2)n1Cc1ccco1,0,6
C#CCOc1ccc(/C=C2\NC(=O)N(CC(=O)Nc3cccc(C)c3)C2=O)cc1OCC,-8,7
COC(=O)c1ccc(Oc2coc3c4c(ccc3c2=O)OCN(Cc2ccc(OC)cc2)C4)cc1,-18,19
CN1CCN(c2cc(-n3nc(C(F)(F)F)cc3-c3ccccc3)ncn2)CC1,0,12
Cc1ccc2c(c1)oc(=O)n2C1CCN(C(=O)C2CCCC2)CC1,-4,-1
CCN(CC)S(=O)(=O)c1ccc(OC)c(NC(=O)CCCOc2ccccc2)c1,-6,7
O=[N+]([O-])c1ccc(O)c(C2=NNC(c3ccc(Cl)cc3)C2)c1 (stereo not drawn),-1,55*
COc1ccc(C2=NC3(CCN(CC(=O)NCc4ccc(Cl)cc4)CC3)NC2=O)cc1,0,1
O=C1OCCN1C(=O)[C@H]1[C@H](c2ccc([N+](=O)[O-])cc2)C(c2cccc(Cl)c2)=NN1c1ccc(Br)cc1,1,44
Cc1ccc(NC(=O)c2c(-c3c(Cl)cccc3Cl)noc2C)c([N+](=O)[O-])c1,6,19
COC(=O)Oc1ccc2c(=O)c(Oc3ccccc3Cl)coc2c1,2,69*
O=C(c1cccc(F)c1)N1CCC(CCOc2ccccc2)CC1,-3,-20
c1ccc(Nc2nc(N3CCCC3)nc(N3CCNCC3)n2)cc1,-11,10
N#CC1=C(N)Oc2cc(N)ccc2C1c1ccc(Cl)c(Cl)c1 (stereo not drawn),-12,75*
O=C1C(=CC=Cc2ccccc2)Oc2c1ccc(O)c2CN1CCOCC1,-13,62*
O=C1NC(=Nc2ccccc2Cl)S/C1=C/c1cc2c(cc1Br)OCO2,0,55*
Cc1ccnc(Nc2nc(-c3cccnc3)cs2)c1,72*!,7
c1coc(CN2COc3cc4c(cc3C2)OCN(Cc2ccco2)C4)c1,.,3
CC1=NOC(=O)/C1=C/c1ccccc1OCc1ccccc1Cl,-2,4
CN(CC#CC(C)(C)O)Cc1ccccc1,-3,-4
O=C(O)c1[nH]c2ccc(Cl)cc2c1CC(=O)N1CCN(c2cccc(Cl)c2)CC1,-4,63*
COc1cccc(OC)c1OCCCN1CCCC(C)C1 (stereo not drawn),0,2
COc1cc([N+](=O)[O-])cc2c1OC1(C=C2)N(C)c2ccc([N+](=O)[O-])cc2C1(C)C (stereo not drawn),1,13
O=C(c1nc(C2CCCC2)nc2c1OCCO2)N1CCCC1,0,13
O=C(c1ccsc1)N1CCCN(C2CCN(Cc3ccc(F)cc3)C2=O)CC1 (stereo not drawn),-1,19
SMILES,Pf apPOL inh,mHTT CaM bind
O=C(Nc1cccc(-c2ccc(N3CCCCC3)nn2)c1)c1ccccc1[N+](=O)[O-],3,12
Cc1cccc(NC(=O)c2c(O)c3cccnc3n(-c3ccccc3)c2=O)c1C,-2,-1
CCCC(=O)Nc1ccc(NC(=O)c2ccc(C)cc2)cc1,-4,5
COc1ccc(OCC(=O)N2CCc3cn(C)c4cccc(c34)C2)cc1,-6,33
COc1ccc(CNc2ccccc2)cc1C,-2,8
O=C1OCCN1C(=O)[C@H]1[C@H](c2ccc(F)cc2)C(c2cccc(Cl)c2)=NN1c1ccc(Br)cc1,-4,94*
Cc1ccc(C2Nc3ccccc3NC3=C2C(=O)CC(c2ccccc2F)C3)cc1 (stereo not drawn),-4,39
Cn1cccc1C(CNC(=O)c1ccc(Cl)cc1Cl)N1CCOCC1 (stereo not drawn),-2,2
CC1=C(C(=O)Nc2cccc(C(F)(F)F)c2)C(c2ccncc2)C2=C(CCCC2=O)N1 (stereo not drawn),-1,-1
CN(CC(=O)Nc1nnc(SCc2cccc(C(F)(F)F)c2)s1)S(C)(=O)=O,-4,9
COc1ccc2c(c1)NC1(CCN(C(=O)Cc3cccc(F)c3)CC1)c1cccn1-2,2,73*
O=C(CN1C(=O)c2ccccc2C1=O)Nc1nnc(-c2ccc3c(c2)CCCC3)o1,1,-16
CCn1c(C2CCN(S(=O)(=O)c3ccc4c(c3)CCCC4)C2)nc2ccncc21 (stereo not drawn),11,93*
O=C(Nc1cccnc1)c1ccc2c(c1)nnn2Cc1ccccc1,-4,5
Cc1ccc(O)c(C=Nc2ccc(Br)c3cccnc23)c1,-4,101*
Cc1cccc(C(=O)N2CC=C(C(=O)N3CCCC3)CC2)c1,-1,17
COc1ccc(OC)c(NS(=O)(=O)c2ccc(-c3ccccc3)cc2)c1,-9,40
CCN(CC)C(=O)NCCNC(=O)N(CC)CC,.,-7
Nc1c(C(=O)c2ccc(Cl)cc2)sc2[nH]c(=O)c(C(=O)O)cc12,-1,59*
CCc1ccc(NC(=O)Nc2ccc3nc(C)cc(OC)c3c2)cc1,0,20
CCSC1=N/C(=C/c2ccc(N(CC)CC)cc2OC)C(=O)S1,-47,84*
Nc1nc2n(n1)C(c1ccccc1)CC(c1ccccc1Cl)N2 (stereo not drawn),-5,8
CCCC(=O)NC(c1cccc([N+](=O)[O-])c1)c1ccc2cccnc2c1O (stereo not drawn),-4,99*
CC1=NN(C(=O)c2cccc([N+](=O)[O-])c2)C(O)(c2ccc(Br)cc2)C1 (stereo not drawn),-4,66*
O=C1CC2C=CCc3cccc(c32)CN1Cc1cccc(F)c1 (stereo not drawn),-4,100*
SMILES,Pf apPOL inh,mHTT CaM bind
CCCCOc1ccc(C(=O)N2CCN=C2SC)cc1,-9,-6
COc1ccc(C=NCC(O)c2ccccc2)cc1 (stereo not drawn),1,21
Cc1ccc(NC(=O)N2CCOc3ccccc32)cc1F,-7,-8
O=C(c1ccccn1)N1CCc2[nH]nc(-c3ccccc3)c2C1,-10,-4
O=C1Nc2cc(C(=O)N3CCC4(CC3)OCCO4)ccc2N2CCCCC12 (stereo not drawn),-1,-4
COc1cc(Br)c(CNc2cc(C)ccc2C)cc1OC,-1,42
Cc1ccnc(Nc2nc(CC(=O)NCCc3cccs3)cs2)c1,-18,15
Cc1cc([N+](=O)[O-])nn1CCCC(=O)Nc1cc(Oc2ccc3c(c2)CCC3)cc([N+](=O)[O-])c1,5,6
Cc1c(C)n(CC(O)CNc2ccc(Br)cc2)c2ccccc12 (stereo not drawn),6,100*
Oc1ccc(C2=Nn3c(nnc3-c3ccc(Br)cc3)SC2)cc1O,-1,11
CC(=O)Nc1c2ccc([N+](=O)[O-])cc2n2c(C)nc3ccc(Cl)cc3c12,-5,-2
COc1cccc(CC(=O)N2CCCC3(C2)Nc2ccccc2NC3=NC(C)(C)C)c1 (stereo not drawn),0,78*
O=C(Nc1ccccc1Cl)N1CC2CCCN2c2ccccc21 (stereo not drawn),-2,81*
CC(=O)c1ccc(C(=O)Nc2cccc(-c3nc4ccccc4[nH]3)c2)cc1,0,27
CC(C)CCN1COc2ccc3c4c(oc3c2C1)C(=O)c1ccccc1C4=O,12,74*
COc1ccc(N=Cc2cc(Br)cc(Cl)c2O)cc1,-11,3
O=C(NCCN1CCN(c2ccccc2F)CC1)C1(n2cccc2)CCCCC1,-9,24
CC(C)CC(=O)NC1CCN(c2ccccc2C(=O)N2CCN(C)CC2)CC1,0,2
